DPM-DC inhibit – inhibitors of Streptococcus pneumoniae diphosphomevalonate decarboxylase. purified DPM-DC, PK/LDH coupled NADH fluorescence. calls only at 10 µM. 65,000 tested, 0.49% active;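 active = the 320 compounds with the highest percent inhibition in the single-dose primary screen, excluding strongly autofluorescent ones, cut at about 32% in these data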;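 also: kinetic rate of NADH fluorescence loss reporting ADP formed by the decarboxylase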
PMK inhibit – S. pneumoniae PMK inhibition; purified PMK, PK/LDH-coupled NADH absorbance 340 nm; inhibition, % at 10 µM; 65,000 tested, 0.49% active;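 active = top-ranked compounds by inhibition in the single 10 µM screen, taking a fixed number of the strongest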;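 also: 0% = full reaction with DMSO carrier and 100% = background rate without enzyme reaction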
Autofluor 339 – intrinsic fluorescence of library compounds, ex339/em460 – biochemical, MLSMR library, data from DPM-DC assay, artefact control, profiling panel; 65,000 tested, 5.5% active; fluorescence fold increase at 10 µM; compound autofluorescence, ex339/em460 nm, NADH buffer; active compounds read high; 1 = no-compound wells, NADH background;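 active = at 10 µM, mean starting fluorescence two-fold or more over control wells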;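 also: signal is the first read of a kinetic run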
Abs 340nm – absorbance at 340 nm; compound absorbance at 340 nm, fold over control; fold change at 10 µM; 65,000 tested, under 10 active; AID 708;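 active = at 10 µM dose, initial 340 nm absorbance at least 2 fold that of control wells; inactive = change under 2 fold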;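 also: initial absorbance extrapolated from kinetic A340 decline of NADH oxidation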
NADH enzymes – inhibition of NAD/NADH coupling enzymes, library profiling | 65,000 tested, 0.02% active | AID 774 | coupled PK/LDH NADH assays, four targets | IC50, µM (highest dose often 10 µM), without a hit: at the top dose inhibition;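 active = single-dose screening hits from any of four coupled enzyme assays that gave an IC50 when retested across doses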;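 also: the DPM-DC format reads NADH fluorescence rather than 340 nm absorbance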
Spn MK inh – S. pneumoniae mevalonate kinase inhibition. 65,000 tested, 0.48% active. purified MK, PK/LDH-coupled NADH absorbance 340 nm. inhibition, % at 10 µM;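 active = ranked among the strongest by inhibition in the single 10 µM screen, a fixed top-ranked set picked for dose follow-up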
The depositor's hits bear a star; i = inactive; . = not tested or not shown; + = active, no number. Sampled rows, rich in hits. Any-hit rate of the full collection: about 6.8%.

SMILES	DPM-DC inhibit	PMK inhibit	Autofluor 339	Abs 340nm	NADH enzymes	Spn MK inh
Cn1c(C(=O)N2CCN(C(=O)c3ccco3)CC2)cc2c(=O)n3ccccc3nc21	.	3	3.4*	1	3%	2
CCc1noc(C)c1C(=O)Nc1sc(C(=O)N(C)C)c(C)c1C(=O)OC	i	0	1.1	1.1	2%	6
CCNC(=O)c1cc2c(=O)n3cccc(C)c3nc2n1C	.	10	5*	1.1	9%	7
O=C(O)CCc1ccc(-c2cccs2)n1CC1CCCO1 (centres undefined)	i	1	3*	1.1	12%	5
CC(=O)Nc1ccc(C2Nc3ccccc3C(=O)N2C2CCCCC2)cc1 (centres undefined)	.	10	2.2*	1	7%	3
CCOc1cc2[nH]c(=O)n(Cc3cccc(OC)c3)c(=O)c2cc1OCC	i	5	2*	1	4%	7
CCOC(=O)c1oc2cc(OCC(N)=O)ccc2c(=O)c1-c1ccc(OC)c(OC)c1	i	8	1	1	3%	7
CC1CC(C)CN(c2oc(-c3ccco3)nc2C#N)C1 (centres undefined)	.	9	2.2*	1.1	16%	22
CCOC(=O)C1CCCN(C(=O)c2cc3c(=O)n(C)c4ccccc4c3n2C)C1 (centres undefined)	i	14	1.1	1	8%	4
CSCCC(NC(=O)c1ccccc1)C(=O)NCc1ccco1 (centres undefined)	i	1	1.1	1.1	1%	1
Nc1ccc2c(C(F)(F)F)cc(=O)oc2c1	.	17	3.7*	1	14%	11
O=C(C1CCCN(S(=O)(=O)c2cccc3cccnc23)C1)N1CCN(c2ccc(F)cc2)CC1 (centres undefined)	i	0	1	1	2%	3
COC(=O)c1ccccc1NC(=O)CN(C)S(=O)(=O)c1cc(C)ccc1OC	i	9	1	1	7%	10
Nc1c2c(nc3ccn(-c4ccccc4)c(=O)c13)CCCCC2	i	8	2.1*	1	6%	0
O=C(O)C1CC=CCC1C(=O)N1CCN(c2nc(-c3ccccc3)c3ccccc3n2)CC1 (centres undefined)	i	2	2	1	9%	2
CCCc1cc(=O)[nH]c(SCC(=O)N2CCN(S(=O)(=O)c3ccc(C)cc3)C2)n1	i	0	1.1	1.1	0%	1
COCC(=O)Nc1ccc(-c2cn3cccnc3n2)cc1	.	18	5.2*	1.1	9%	0
CCN(CC)C(=O)c1cc2c(=O)n3cccc(C)c3nc2n1C	.	9	5*	1.1	10%	11
O=C(CN1CCN(c2ncccn2)CC1)N1CCN(C(c2ccccc2)c2ccccc2)CC1	i	0	1.1	1.1	16%	49*
O=C(Oc1ccc(-n2cnnn2)cc1)c1ccco1	i	12	1.1	0.98	8%	11
CCOCCCNc1ncnc2c1[nH]c1ccccc12	i	8	1.7	1	4%	6
O=C(Nc1sc2c(c1C(=O)O)CCCC2)c1cccs1	i	8	1.1	1.1	5%	8
CCN(CC)CCCN(Cc1cc2cc3c(cc2[nH]c1=O)OCCO3)C(=O)Nc1ccc(F)cc1	i	6	3.2*	1.1	11%	.
Cc1ccc(NC(=O)CSc2nnc(-c3ccncc3)n2N)cc1C	i	1	1.1	1.1	6%	18
O=C1c2ccccc2C(=O)N1CC1=CCS(=O)(=O)C1	i	13	1.1	1	7%	9
SMILES	DPM-DC inhibit	PMK inhibit	Autofluor 339	Abs 340nm	NADH enzymes	Spn MK inh
Cn1c(=O)c2nc(NCc3ccccc3)cnc2n(C)c1=O	i	14	3.9*	0.99	13%	5
O=C(Nc1cccc(NC(=O)c2ccc(Br)o2)n1)c1ccc(Br)o1	i	20	1.4	1.1	10%	0
COC(=O)c1ccccc1NC(=O)CSc1nnc(-c2cccc(NC(C)=O)c2)n1C	i	12	1.1	1	6%	6
c1ccc(-n2nnc3cnccc32)cc1	i	12	1.1	1	9%	14
Cc1cc(=O)[nH]c2c(C)c(N)ccc12	.	13	3.9*	1.1	12%	10
CCOC(=O)c1[nH]c2ccc(OCC)cc2c1NC(=O)CN1CCCC(C)C1 (centres undefined)	.	6	3.9*	1.1	5%	3
COc1ccc(-c2nnc(SCc3nnc(-c4ccc(Cl)cc4)o3)n2-c2ccccc2)cc1	i	8	1	1	3%	8

Source: PubChem (SRMLSC)
